For twelve compounds, outcome and Potency results are on record in PubChem BioAssay (Tox21).

“And” between values parts separate entries of the source, which are not always exact repeats. Equal values may be shown once. Inconclusive results are not listed. Some structures have more than one record in an assay (separate samples or runs), and their calls can disagree. The source made the active and inactive calls. Unless noted, calls follow the shape of the full dose curve.

Test [1] can be described thus: qHTS assay to identify small molecule antagonists of the vitamin D receptor (VDR) signaling pathway - cell viability counter screen (AID 743225; active = well fitted curve in the direction sought with a large enough effect in the repeat runs; an effect the other way counts as inactive or inconclusive; also: nearly all actives have a fitted effect of over 50% in size). To be noted: VDR-bla HEK293T viability, CellTiter-Glo luminescence, 16 h; series mostly up to 61 µM. In a few lines:
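Same-well multiplex: following 16 h treatment of HEK 293T cells carrying a UAS-driven beta-lactamase reporter with compound and agonist (3 nM final), and a 2 h FRET substrate step, CellTiter-Glo was added and luminescence read after 30 min.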

Test [2] is described as follows: qHTS assay to identify small molecule agonists of the NFkB signaling pathway - cell viability counter screen (AID 1159515). Also: nearly all actives have a fitted effect of over 55% in size. To be noted: NFkB-bla ME-180 viability, CellTiter-Glo luminescence, 5 h; series mostly up to 61 µM. In a few lines: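 Using the same wells as the NFkB reporter read, ME-180 NFkB-bla cells given compounds for 5 hr were assessed for viability via CellTiter-Glo, with luminescence taken after a 30 min room-temperature incubation.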
In general terms: In qHTS, concentration-response curves come from the screen itself.

Test [3] can be described thus: qHTS assay to identify small molecule agonists of the endoplasmic reticulum stress response signaling pathway - cell viability counter screen (AID 1159517).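 Also: HeLa cells carrying an ER stress response element beta-lactamase reporter; nearly all actives have a fitted effect of over 50% in size.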 To be noted: ESRE-bla HeLa viability, CellTiter-Glo luminescence, 5 h; series mostly up to 61 µM. In a few lines:
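Luminescence readout: CellTiter-Glo, 30 min RT, same wells as the ESRE-bla reporter read. HeLa ESRE-bla, 1,500 cells/well, o/n 37 C; cpd 5 hr 37 C/5% CO2.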

Test [4] is described as follows: qHTS assay to identify small molecule antagonists of the retinoid-related orphan receptor gamma (ROR-gamma) signaling pathway - cell viability counter screen (AID 1159520; active = well fitted curve in the direction sought with a large enough effect in the repeat runs; an effect the other way counts as inactive or inconclusive; also: nearly all actives have a fitted effect of over 50% in size; also: potency is read from the fitted curve at half-maximal effect). To be noted: Tet-on RORgamma CHO cells viability, ATP luminescence, 16 h; series mostly up to 92.4 µM. In a few lines:
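Tet-on ROR gamma CHO cells (1,000/well) were plated 4 hr, given compounds in DMSO for 2 hr at 37 C, then induced with 1 uM final doxycycline for 16 hr. Viability was read as ATP by CellTiter-Glo luminescence after 30 min.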

Test [5] is described as follows: qHTS assay to identify small molecule agonists of the AP-1 signaling pathway - cell viability counter screen (AID 1159525). Also: nearly all actives have a fitted effect of over 55% in size. To be noted: ME-180 AP-1-bla cells viability, ATP luminescence, 5 h; series mostly up to 76.8 µM. In a few lines: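 ME-180 AP-1-bla, 2500 cells/well, Opti-MEM + 0.5% dialyzed FBS; overnight 37 °C; cpd 15-pt titration, 5 h 37 °C; CellTiter-Glo 30 min RT; luminescence read; normalised to TOAB and DMSO controls.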

The nature of test [6]: qHTS assay to identify small molecule agonists of the AP-1 signaling pathway (AID 1159526). To be noted: ME-180 (cervical carcinoma) AP-1-bla reporter, beta-lactamase FRET ratio, 5 h; series mostly up to 76.8 µM.
Test [7] is described as follows: qHTS assay to identify small molecule agonists of the vitamin D receptor (VDR) signaling pathway - cell viability counter screen (AID 743224; active = well fitted curve in the direction sought with a large enough effect in the repeat runs; an effect the other way counts as inactive or inconclusive; also: nearly all actives have a fitted effect of over 50% in size). To be noted: VDR-bla HEK293T viability, CellTiter-Glo luminescence, 16 h; series mostly up to 62.6 µM. In a few lines: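 Plated VDR-bla cells (4 h, 37C) received compound, incubated 16 h, then LiveBLAzer substrate 2 h RT; CellTiter-Glo added afterwards, luminescence read at 30 min.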

A short description of test [8]: qHTS assay to identify small molecule agonists of the endoplasmic reticulum stress response signaling pathway (AID 1159516; active = well fitted activation curve with a large enough effect in the signal ratio in the repeat runs, not every such curve was filed as active; the % refers to the signal ratio). The note with it: ESRE-bla HeLa, ER stress beta-lactamase reporter, 5 h; series mostly up to 61 µM. In a few lines:
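An ESRE-bla HeLa cell assay: compounds were pin-transferred from DMSO onto overnight-plated cells and left 5 hr at 37 C. Substrate was then loaded for 2 hr at room temperature before reading fluorescence at 460 nm and 530 nm.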

Test [9] addresses Nuclear receptor ROR-gamma (Homo sapiens) (UniProt P51449). Put plainly: qHTS assay to identify small molecule antagonists of the retinoid-related orphan receptor gamma (ROR-gamma) signaling pathway (AID 1159521; active = well fitted curve in the direction sought with a large enough effect in the repeat runs; an effect the other way counts as inactive or inconclusive). The note with it: Tet-on RORgamma CHO cells, RORE-luciferase, 16 h; series mostly up to 92.4 µM. In a few lines: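 Inducible-expression reporter assay: doxycycline (1 uM final) switched on RORγ in CHO cells bearing a ROR response element-luciferase construct, with test compounds present from 2 h beforehand. Decreased luminescence after 16 h defined antagonist activity.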

`CCCCC(CC)COC(=O)CCCCC(=O)OCC(CC)CCCC` (centres undefined): the compound was classed as inactive in test [1], in test [2], in test [3] and in [6]. Further, the Potency result in test [4] and in [5] was “inactive” throughout.

As to `Cc1cccc(O)c1`, the Potency entry in test [7], in [4] and in [5] was “inactive” in each case. Moreover, the outcome in test [1], in [2], in test [3] and in [6] was inactive.

Regarding `O=C(CC(C(=O)OC1CCCCC1)S(=O)(=O)O)OC1CCCCC1` (centres undefined), the Potency entry in test [7] and in [5] was “inactive” each time. The compound was classed as inactive in test [1], in test [2], in test [8], in test [3] and in [6]. Besides, the Potency entry in test [4] was “inactive and 53.8 µM (active)”.

With `O=C(O)c1cc(C(=O)O)cc(S(=O)(=O)O)c1`, the compound was called inactive in [1], in [2], in [3] and in test [6]. Also, the Potency result in test [4], in test [9] and in test [5] was “inactive” in each case.

Regarding `CCCCCCCCCCCCCCO`, the Potency result in test [7], in test [4] and in [5] was “inactive” throughout. The outcome in test [1], in test [2], in [3] and in test [6] was inactive.

Consider `CC1CCC2CC1C2(C)C` (centres undefined), for which the Potency entry in [7], in [4] and in [5] was “inactive” in each case. For the same compound, the outcome in test [1], in test [2], in [8], in test [3] and in test [6] was inactive.

For `CC(=O)c1ccccc1`, the call in test [1], in [2], in test [8], in test [3] and in test [6] was inactive. Moreover, the Potency entry in test [4] and in test [5] was “inactive” in each case.

Consider `C#C[C@]1(O)CC[C@H]2[C@@H]3CCC4=CC(=O)CC[C@@H]4[C@H]3CC[C@@]21C`, for which the Potency result in test [7], in test [4] and in test [5] was “inactive” in each case. Also, the call in test [1], in test [2], in test [8], in test [3] and in test [6] was inactive.

As to `c1ccc2scnc2c1`, the Potency result in [7], in test [4], in test [9] and in test [5] was “inactive” each time. The outcome in test [1], in test [2], in test [8], in test [3] and in [6] was inactive.

`CC(=O)CC(=O)Nc1ccccc1C`: the Potency result in [7], in test [4] and in test [5] was “inactive” in each case. For the same compound, the compound was called inactive in test [1], in test [2], in test [3] and in test [6].

In the case of `c1ccc2c(c1)ccc1ccccc12`, the compound was called inactive in test [1], in test [2], in test [8], in test [3] and in test [6]. The Potency result in test [4] and in test [5] was “inactive” throughout.

Take `C#CCN(C)Cc1ccccc1`: the Potency result in [7], in [4] and in [5] was “inactive” in each case. The compound was called inactive in test [1], in [2], in test [8], in test [3] and in [6].
